Activity calls are given as the source filed them. The calls were made as follows: active = hit-call score of the fitted dose curve at least 0.9, where 1 is the maximum; inactive = score below 0.9.

Sequence of human Tachykinin Receptor NK1 Agonism, TACR1 (gene 6869) (P25103 whole entry, looked up): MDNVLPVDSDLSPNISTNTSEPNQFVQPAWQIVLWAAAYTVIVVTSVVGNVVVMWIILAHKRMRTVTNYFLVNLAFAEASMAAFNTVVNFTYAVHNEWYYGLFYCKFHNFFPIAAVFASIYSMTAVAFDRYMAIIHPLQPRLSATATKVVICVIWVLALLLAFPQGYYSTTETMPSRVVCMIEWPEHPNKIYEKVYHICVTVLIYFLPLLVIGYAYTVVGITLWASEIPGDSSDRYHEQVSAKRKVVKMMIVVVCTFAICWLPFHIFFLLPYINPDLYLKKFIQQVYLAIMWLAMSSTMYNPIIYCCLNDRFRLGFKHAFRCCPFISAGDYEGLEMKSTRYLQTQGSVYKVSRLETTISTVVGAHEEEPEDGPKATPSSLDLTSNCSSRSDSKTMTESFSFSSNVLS

The assay has as its target human Tachykinin Receptor NK1 Agonism, TACR1 (gene 6869) (UniProt P25103). The assay is described as follows: ERF_TW_GPCR_hTACR1: Eurofins (ERF) G Protein-Coupled Receptor (GPCR) Radioligand Binding LeadHunter Assay for human Tachykinin Receptor NK1 Agonism. On the procedure:
ERF_TW_GPCR_hTACR1 is a biochemical, single-readout assay that uses extracted gene-proteins in a cell-free assay. Measurements were taken 1.5 hour after chemical dosing in a 96-well plate. See NK1 Human Tachykinin GPCR Binding (Agonist Radioligand) Assay, Panlabs.ERF_TW_GPCR_hTACR1 is an assay component calculated from the ERF_TW_GPCR_hTACR1 assay. It is designed to measure radioligand binding using a type of binding reporter as detected by scintillation counting with radiometry technology.Data from the assay component ERF_TW_GPCR_hTACR1 was analyzed at the assay endpoint, ERF_TW_GPCR_hTACR1, in the positive analysis fitting direction relative to DMSO as the negative control and baseline of activity. Using a type of binding reporter, gain-of-signal activity can be used to understand changes in radioligand binding as they relate to gene TACR1. To generalize the intended target to other relatable targets, this assay endpoint is annotated to the gpcr intended target family, where the subfamily is tachykinin.
Human recombinant neurokinin NK1 receptors expressed in CHO cells are used in modified Tris-HCL buffer pH 7.4. A 36 ug aliquot is incubated with 0.8 nM [3H]Substance P for 90 minutes at 4C. Non-specific binding is estimated in the presence of 10 uM L-703,606. Receptors are filtered and washed, the filters are then counted to determine [3H]Substance P specifically bound. […]
In the case of `COc1cc(CCC(=O)CC(=O)CCc2ccc(O)c(OC)c2)ccc1O`, the AC50 was 5 µM (active).

Regarding `CCCCC[C@H](O)CC(=O)CCc1ccc(O)c(OC)c1`, the compound was called inactive.

The values are drawn from PubChem BioAssay AID2284193 (EPA ToxCast).
